About 83,000 compounds went through this panel and 20% of them were active in at least one assay; those are over-represented in the sample as a whole.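 48-hour exposure, single concentration, 96-well plates; percent growth endpoint where 0 means no net growth. Active: below 10.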 A number with no mark means an inactive call. Calls of active or inactive are those of the source.
What was measured:
Assay in all cases: NCI-60 one-dose screen, 48 h (100 = growth as untreated, 0 = no growth, -100 = all killed)
Conditions in all cases: 10 µM unless noted
SK-MEL-2 melanoma = test system: SK-MEL-2 melanoma
EKVX NSCLC = test system: EKVX NSCLC
SN12C renal = test system: SN12C renal
UO-31 renal = test system: UO-31 renal
TK-10 renal = test system: TK-10 renal
ACHN renal = test system: ACHN renal
CAKI-1 renal = test system: CAKI-1 renal
A498 renal = test system: A498 renal
CCRF-CEM leukemia = test system: CCRF-CEM leukemia
MOLT-4 leukemia = test system: MOLT-4 leukemia
RPMI-8226 leukemia = test system: RPMI-8226 leukemia
OVCAR-8 ovarian = test system: OVCAR-8 ovarian
OVCAR-5 ovarian = test system: OVCAR-5 ovarian
OVCAR-4 ovarian = test system: OVCAR-4 ovarian
SK-OV-3 ovarian = test system: SK-OV-3 ovarian
IGROV1 ovarian = test system: IGROV1 ovarian
OVCAR-3 ovarian = test system: OVCAR-3 ovarian
HS 578T breast = test system: HS 578T breast
NCI/ADR-RES ovarian = test system: NCI/ADR-RES ovarian
SR leukemia = test system: SR leukemia

SMILES | growth (SK-MEL-2 melanoma) | growth (EKVX NSCLC) [%] | growth (SN12C renal) | growth (UO-31 renal) | growth (TK-10 renal) [%] | growth (ACHN renal) | growth (CAKI-1 renal) | growth (A498 renal) | growth (CCRF-CEM leukemia) | growth (MOLT-4 leukemia) | growth (RPMI-8226 leukemia) | growth (OVCAR-8 ovarian) | growth (OVCAR-5 ovarian) | growth (OVCAR-4 ovarian) | growth (SK-OV-3 ovarian) | growth (IGROV1 ovarian) | growth (OVCAR-3 ovarian) | growth (HS 578T breast) | growth (NCI/ADR-RES ovarian) | growth (SR leukemia)
COC(=O)CCc1c(/C=C2\N=C(c3ccc[nH]3)C=C2OC)[nH]c(C)c1C(=O)OCc1ccccc1 | -27.8% (active) | 27.4 | 15.8% | -67.2% (active) | 18.4 | 4.36% (active) | -3.87% (active) | 15.1% | 1.47% (active) | 16.9% | -32.5% (active) | 7.03% (active) | 34.1% | 31.3% | 21.5% | 21.7% | -31.1% (active) | -14.7% (active) | 9.4% (active) | –
CC(C)(C)n1cc(-c2ccnc(NCCNS(=O)(=O)c3cccc4ccccc34)c2)c(-c2cccc(O)c2)n1 | 81.7% | 69.8 | 72.5% | 70.2% | 97.2 | 70.1% | 73.7% | 73.1% | 60.1% | 53.4% | – | 65.9% | 84.4% | 80.1% | 81.9% | 87% | 91% | 84.6% | 77% | 30.1%
CCN1CCN(c2nc(NNC(=O)c3ccc(OC)cc3)nc(N3CCN(C(c4ccccc4)c4ccccc4)CC3)n2)CC1 | 78% | 82.6 | 45.7% | 61.2% | 49.5 | 34% | 24% | 60.1% | 43.8% | 16.3% | 12.3% | 63.1% | 106% | 49.1% | 48.3% | 72.3% | 11.7% | 46.2% | 73.4% | –
CC(C)n1cc(C2=C(c3cccc4ccccc34)C(=O)NC2=O)c2cc(Br)ccc21 | 73.8% | 85 | 75.4% | 58% | 109 | 53.8% | 27.9% | -8.37% (active) | 52.8% | 49% | – | 72.7% | 89.8% | – | 64% | 69.9% | 20.7% | 45.8% | 21.1% | 25.8%
COc1ccc(-c2nc3cc(C(=O)NC4CCCCC4)ccc3n2C2CCCCC2)cc1 | 92.4% | 69.2 | 96.4% | 82.6% | 91.5 | 87% | 89.2% | 103% | 94.4% | 74.5% | 79.2% | 107% | 85.6% | 86.6% | 98.7% | 101% | 89.1% | 105% | 90.7% | –
C[C@H]1c2ccccc2CN1CCCOc1cc2c(cc1OCC1CC1)C1(CCCC1)C(N)=N2 | 54% | 72.8 | 67.6% | 29.3% | 92.7 | 69% | 18.5% | 32.5% | 54.6% | 36.4% | 17.6% | 65.9% | 70.5% | 48.8% | 90.2% | 54.8% | 76.9% | 56% | 68% | –
Cc1ccc(C(=O)Nc2ccc(CN3CCN(C)CC3)c(C(F)(F)F)c2)cc1C#Cc1cnc(N)c2ccccc12 | -26.6% (active) | 36 | 11.3% | -34.9% (active) | 29.9 | -91.8% (active) | -81.6% (active) | -32.5% (active) | -15.7% (active) | -45.2% (active) | -39.6% (active) | -42.1% (active) | 2.98% (active) | -52% (active) | -1.39% (active) | -37.6% (active) | -57.7% (active) | -28.1% (active) | -32.8% (active) | –
C#CCOc1ccc(C2=NN(C)C3N=C(Cl)c4ncn(C)c4N23)cc1OCC#C (configuration not stated) | 105% | 102 | 97.6% | 74.6% | 99 | 89.6% | 103% | 85.4% | 87.4% | 82.9% | – | 93.1% | 82.6% | 102% | 101% | 102% | 118% | 99.9% | 88.4% | 91%
Cc1nc2c(c(-c3ccccc3)n1)Cc1c(ccc3ccccc13)O2 | 112% | 128 | 102% | 69.8% | 106 | 90.8% | 109% | 79.1% | 96.5% | 97% | – | 95.1% | 93.1% | – | 96.4% | 118% | 99.1% | 83.3% | 98% | 107%
CCOC(=O)c1ccc2c(c1)[n+](=O)c(C(C)=O)c(C(F)(F)F)n2[O-] | 12.1% | 29.1 | 4.58% (active) | 27.4% | 40.9 | 5.29% (active) | 40% | 12.5% | -18.1% (active) | -56.4% (active) | – | -42.6% (active) | -1.19% (active) | -5.96% (active) | 24.8% | -81.1% (active) | -84.7% (active) | -23.9% (active) | 6.85% (active) | -59.2% (active)
O=c1c(Cc2ccc(F)cc2)cc(-c2ccccc2)nn1C/C(=N/O)c1ccccc1 | 36.8% | 29.1 | 17.2% | 30.9% | 63.5 | 40.3% | 47% | 9.7% (active) | 34.6% | 16.1% | – | 43.7% | 66.9% | 41.5% | 74.7% | – | 49.5% | 73.8% | 34.7% | 30.3%
Cc1cc2c(c(C)n1)CN(C(=O)Nc1nc(-c3cncs3)ccc1N)C2 | 81% | 97.3 | 105% | 92% | 62.7 | 106% | 76.8% | 96% | 107% | 107% | 93.7% | 92.3% | 103% | 96.7% | 89% | 92.6% | 103% | 104% | 96.5% | –
COc1cc(NC(=O)c2cncnc2Nc2ccc3c(ccn3Cc3cccc(F)c3)c2)cc(OC)c1 | 66.7% | 85.3 | 67.4% | 37.9% | 76.8 | 54% | 34.8% | 24.3% | 26.4% | 19.8% | 63.5% | 65.8% | 71.7% | 95.1% | 67% | 50.8% | 23% | 51% | 42.1% | –
CCOC(=O)C1=C(c2ccccc2)N=C2N(c3ccccc3)N=C(C(C)=O)N2C1c1ccc(Br)cc1 (configuration not stated) | 90.3% | 93.9 | 90% | 72.7% | 109 | 93.3% | 87.1% | 42.9% | 87.7% | 93.6% | 77.8% | 93.9% | 104% | 104% | 112% | 88% | 102% | 83.2% | 103% | –
CC(=O)CC(=O)c1ccccc1.[Cu+2] | 107% | 99.4 | 105% | 94.5% | 103 | 104% | 101% | 141% | -10.7% (active) | 91.7% | 97.8% | 110% | 107% | 106% | 82.4% | 87% | 114% | 119% | 104% | –

Reference: PubChem BioAssay (NCI)
